VDR inh: vitamin D3 receptor (human) inhibition; P11473; VDR-SRC2-3 peptide fluorescence polarization, 2 h; Potency, µM, usual class: inhibitors; hit rate 0.93% among 400,000; AID 504847
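FP read-out; VDR + SRC2-3 coactivator peptide; 23 nl compound by pintool; 2 h RT incubation; reagents held at 4 deg C, protected from light.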
DT40 TDP1 no CPT: qHTS for Inhibitors of human tyrosyl-DNA phosphodiesterase 1 (TDP1): qHTS in cells in absence of CPT. DT40 Tdp1-/- hTDP1 cells, no CPT, ATP luminescence, 48 h. Potency, µM (highest dose often 46.2 µM), usual class: inhibitors. hit rate 15% among 420,000; further: nearly all actives have a fitted effect of over 55% in size
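Cells were dispensed at 400 per well, compounds added by pin tool, plates incubated ≥48 hr at 37 °C, then CellTiter-Glo added for 30 min at room temperature before luminescence reading. Line: DT40 Tdp1-/- complemented with hTDP1; camptothecin omitted.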
PLK1 PBD inh: inhibitors of human PLK1 polo-box domain binding; P53350; Plk1 PBD binding of FITC phosphopeptide, fluorescence polarization; hit rate 2.8% among 360,000; AID 720504; Potency, µM, usual class: inhibitors; further: series mostly up to about 57 µM; nearly all actives have a fitted effect of over 65% in size
Target sequence (P53350 whole entry, looked up, the tested form may be a part): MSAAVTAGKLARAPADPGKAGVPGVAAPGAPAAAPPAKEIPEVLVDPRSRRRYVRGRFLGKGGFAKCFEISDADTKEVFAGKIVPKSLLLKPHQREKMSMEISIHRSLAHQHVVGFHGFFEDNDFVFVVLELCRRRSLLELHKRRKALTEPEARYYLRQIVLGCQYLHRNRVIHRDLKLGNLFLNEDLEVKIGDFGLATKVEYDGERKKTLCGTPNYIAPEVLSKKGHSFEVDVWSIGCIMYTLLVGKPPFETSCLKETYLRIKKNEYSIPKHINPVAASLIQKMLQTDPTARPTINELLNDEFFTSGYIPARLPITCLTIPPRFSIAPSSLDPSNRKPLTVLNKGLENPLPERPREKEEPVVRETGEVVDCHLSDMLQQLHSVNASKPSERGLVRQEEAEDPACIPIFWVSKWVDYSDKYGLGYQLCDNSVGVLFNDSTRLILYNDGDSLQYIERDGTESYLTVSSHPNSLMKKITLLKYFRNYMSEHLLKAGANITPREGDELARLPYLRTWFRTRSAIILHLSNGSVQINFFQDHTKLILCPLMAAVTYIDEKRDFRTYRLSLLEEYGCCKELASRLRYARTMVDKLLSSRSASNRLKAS
GCN5L2 inh: blocks human GCN5L2 histone acetyltransferase | GCN5L2 HAT assay, ThioGlo1 CoA-SH fluorescence | Q92830 | hit rate 0.21% among 390,000 | Potency, µM (top dose mostly 58.9 µM), usual class: inhibitors
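GCN5L2 (20 nM) in 50mM HEPES pH 7.5, 0.1mM EDTA, 0.01% Tween-20 preincubated 15 min with compounds at room temperature. Reaction started with H3(1-25) 75uM, acetyl-CoA 70uM, ThioGlo1 50uM; CoA-thiol fluorescence (Ex340/Em540) read at 0 and 20 min.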
TDP1 cell CPT: DT40-hTDP1 cell growth loss with CPT; chicken DT40 Tdp1-/-;hTDP1 cells + 20 nM CPT, ATP luminescence, 48 h; hit rate 12% among 420,000; AID 686979; Potency, µM (highest dose often 46.2 µM), hits mostly inhibitors; further: nearly all actives have a fitted effect of over 55% in size
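Chicken DT40 Tdp1-/- cells stably complemented with human TDP1 were seeded at 400 cells/well in medium containing 20 nM camptothecin, exposed to pin-transferred compounds, and grown at 37 °C for at least 48 hr. Viability was read as ATP luminescence.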
TDP1 block: inhibitors of human tyrosyl-DNA phosphodiesterase TDP1; Q9NUW8; recombinant TDP1, AlphaScreen DNA substrate cleavage; Potency, µM (highest dose often 130 µM), most hits filed as inhibitors; hit rate 0.28% among 350,000; further: nearly all actives have a fitted effect of over 40% in size
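Recombinant E. coli-expressed Tdp1 (1 nM) preincubated with compound 15 min at RT, then 5'-biotin/3'-phosphotyrosine-FITC DNA substrate (15 nM) added for 5 min. AlphaScreen beads (10 ug/ml) added, 10 min RT; tyrosine-FITC cleavage read as signal loss.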
Numbers stand for hits; - = inactive; ? = inconclusive; . = not tested or not shown; [ ] = remark or other dose. The list is not random: actives were taken first. Their share in the collection is about 18%. The call rests on the fitted dose curve; in most records, active means well fitted curve in the direction sought with a large enough effect; inconclusive means small, poorly fitted or top-dose-only effect, or another doubt; inactive means no such curve, though single readings can be large; an effect the other way counts as inactive or inconclusive.

SMILES	VDR inh	DT40 TDP1 no CPT	PLK1 PBD inh	GCN5L2 inh	TDP1 cell CPT	TDP1 block
O=C(NCc1nc2ccccc2[nH]1)C1=C[C@H](C2CCCCC2)C[C@H](OCc2ccc(CO)cc2)O1	-	16µM	-	-	12µM	-
COc1ccc(S(=O)(=O)N(C)C)cc1NCC(=O)Nc1ccc(Br)cc1F	-	29µM	-	-	13µM	-
CSc1ccc(CNC(=O)CCn2ccc3cc(S(=O)(=O)N4CCC(C)CC4)ccc32)cc1	-	?	.	-	20.6µM	-
COc1cc(C(O)c2nc(-c3csc4ccccc34)cs2)ccc1F (stereo not drawn)	.	18µM	-	.	?	.
O=P(c1ccccc1)(c1ccccc1)c1cc(S(=O)(=O)O)ccc1O	-	-	?	?	-	.
COc1ccc2c(c1)C(=O)CC(O)(C(F)F)O2 (stereo not drawn)	-	-	-	-	-	-
Cc1ncc(CN2CCC(C(=O)Nc3ccc(-n4cccn4)cc3)CC2)s1	-	-	-	-	-	-
COc1cccc(Cn2ncc3c4sc(S(C)=O)cc4n(C)c3c2=O)c1 (stereo not drawn)	.	.	.	.	.	-
Cc1cccc(C(=O)Nc2nc3c(s2)CCCC3)c1	-	18µM	.	-	?	-
Cc1ccc(/C=N/NC(=O)c2cc(-c3cccnc3)nc3ccccc23)cc1	-	1.46µM	-	-	2.06µM	-
O=C(Nc1ccccc1)C1=C[C@@H](c2ccc(C(F)(F)F)cc2)C[C@@H](OCc2ccc(CO)cc2)O1	-	18µM	-	-	23µM	-
CCOC(=O)CSC1=C(C#N)C(=O)NC(c2ccc(OC)c(OC)c2)S1 (stereo not drawn)	?	12µM	12µM	?	16µM	-
O=C(CN1C(=O)COc2ccc(Cl)cc21)NC1CC1	-	-	-	-	-	-
COc1ccc(N2CCN(C(CNC(=O)c3cccc(Cl)c3)c3cccnc3)CC2)cc1 (stereo not drawn)	-	?	-	-	?	-
Nc1ccc(S(=O)(=O)Nc2cnc3ccccc3n2)cc1	-	-	-	-	-	-
O=C(O)/C=C/C(=O)NCCCc1ccccc1	-	?	27µM	-	?	.
Nc1nc(-c2c(Cl)cccc2Cl)no1	-	-	-	-	-	-
COc1cc(OC)cc(-c2c(-c3cccs3)c3cc(-c4ccc(N(C)C)nc4)ccc3n2C)c1	-	21µM	-	?	23µM	-
CC(C)(C)NC(=O)NC(=O)CN1CCCCC1	-	-	-	-	-	-
Cc1ccc(-c2noc(-c3ccc(NCC4CCCO4)c([N+](=O)[O-])c3)n2)cc1 (stereo not drawn)	-	?	.	-	?	-
CN(c1ccccc1)S(=O)(=O)c1ccc(NC(=O)c2ccco2)cc1	-	-	-	-	-	-
O=C(c1cc(=O)[nH]c2ccccc12)N1CCN(c2ccccc2)CC1	-	-	-	-	-	-
O=CNc1ccc2c(c1)Cc1cccc(NC=O)c1-2	-	-	-	.	-	.
CCCCC1=CC2=CC(=O)C(C)(OC(=O)CC)C(=O)C2=CN1CCc1c[nH]c2ccccc12 (stereo not drawn)	-	16µM	-	-	?	-[21 µM]
Cc1cccc(C(=O)NCC(=O)N2CCN(S(=O)(=O)c3cc(C)ccc3C)CC2)c1	-	?	-	-	?	.
SMILES	VDR inh	DT40 TDP1 no CPT	PLK1 PBD inh	GCN5L2 inh	TDP1 cell CPT	TDP1 block
COc1cc(C(=O)NCCOc2cc(C)ccc2C(C)C)cc(OC)c1OC	-	12µM	-	-	?	.
CCc1ccc(N2C(=O)CN(Cc3cc(OC)c(OC)c(OC)c3)C2=S)cc1	?	23µM	-	-	16µM	-
c1ccc(COCCC2CO2)cc1 (stereo not drawn)	.	.	.	-	.	.
O=C(/C=C/c1ccco1)Nc1nc(-c2ccccn2)cs1	?	7.3µM	-	-	7.3µM	-
O=C(N/N=C/c1ccc(-c2cccc([N+](=O)[O-])c2)o1)c1ccccc1O	-	?	-	-	?	-
Nc1nnnn1-c1ccccc1	.	-	.	.	-	.
COC(=O)c1sccc1NC(=O)c1cc2c(s1)CCCC2	-	10µM	-	-	-	-
Cc1ccc(-n2ncc(C(=O)NCCc3ccsc3)c2C2CCN(C(=O)OC(C)(C)C)CC2)cc1C	-	16µM	.	-	16µM	-
CN1CCSc2ccc(C(=O)NCc3cccc(F)c3)cc21	-	?	-	-	?	.
Cc1ccc2c(c1)c1ncnc(N3CCC4(CC3)OCCO4)c1n2C	.	.	.	-	.	-
CC(C)CC1C(=O)N(Cc2cn(Cc3ccco3)nn2)CCS(=O)(=O)N1Cc1ccc(-c2ccncc2)cc1 (stereo not drawn)	.	15µM	-	.	21µM	.
O=C(Cn1cc(SCc2ccccc2)c2ccccc21)N1CCCCCC1	-	?	.	-	?	-
Cn1ncc2c(Nc3ccc(Cl)cc3)ncnc21	-	?	-	-	?	-
CN(C)c1c2ccccc2nc2c(F)c(F)c(F)c(F)c12	-	21µM	-	-	23µM	-
CCc1ccccc1NC(=O)CNC(=O)c1cc(C2CC2)nn1-c1ccccc1	-	-	-	-	?	-
O=S1(=O)CCOC[C@H](CC2CCCCC2)N1Cc1cccc(Cl)c1	-	11.2µM	-	-	14.1µM	.
Cc1ccsc1/C=C(\C(=O)c1ccc(OC(C)C)cc1)c1nc2ccccc2o1	-	18µM	-	-	16µM	-
COC(=O)[C@H](CC(C)C)NC(=O)CC[C@H]1O[C@@H](n2ccc(=O)[nH]c2=O)[C@H](O)[C@@H]1O	.	-	-	.	-	.
COc1ccc(CCN2C(=O)CCC3=C2CCC3=O)cc1OC	.	-	-	.	-	.
O=S1(=O)CCOC[C@H](CC2CCCCC2)N1Cc1ccccc1	-	?	-	-	?	.
CC(C)(C)OC(=O)C[C@H]1C/C=C\C[C@@H](CC(=O)N(CCO)Cc2ccccc2)C(=O)N[C@H](Cc2c[nH]c3ccccc23)COC1=O	-	18.4µM	-	-	?	-
CC1CN(S(=O)(=O)c2ccc(CN3C(=O)c4cccnc4C3=O)s2)c2ccccc2O1 (stereo not drawn)	-	-	-	-	-	-
O=S(=O)(c1ccccc1)c1nc(-c2ccccc2)oc1N1CCCCC1	?	16.4µM	-	-	?	-
CCc1ccccc1NC(=O)c1ccc2c(c1)CCCN2S(C)(=O)=O	-	-	.	?	-	-

Compound activity deposited in PubChem by National Center for Advancing Translational Sciences (NCATS).
